# The source made the active and inactive calls.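 How the source made its calls: active means activity change under -35% in any replicate well, with more than 20 beads read in that well; inactive means the rest.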
# Biological target: Caspase recruitment domain-containing protein 9 (Homo sapiens) + E3 ubiquitin-protein ligase TRIM62 (Homo sapiens) (UniProt Q9H257+Q9BVG3)
# Assay: CARD9/TRIM62 protein interaction inhibitors – cell lysate, HEK293FT lysates, Luminex bead ELISA, primary screen (AID 1259341);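 further: PE anti-Flag signal of Flag-CARD9 captured by myc-TRIM62 beads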
# Details: PE fluorescence, active compounds read low, concentration not given here
# Chain of Caspase recruitment domain-containing protein 9 (Homo sapiens) + E3 ubiquitin-protein ligase TRIM62 (Homo sapiens) (Q9BVG3 whole entry, looked up, the tested form may be a part): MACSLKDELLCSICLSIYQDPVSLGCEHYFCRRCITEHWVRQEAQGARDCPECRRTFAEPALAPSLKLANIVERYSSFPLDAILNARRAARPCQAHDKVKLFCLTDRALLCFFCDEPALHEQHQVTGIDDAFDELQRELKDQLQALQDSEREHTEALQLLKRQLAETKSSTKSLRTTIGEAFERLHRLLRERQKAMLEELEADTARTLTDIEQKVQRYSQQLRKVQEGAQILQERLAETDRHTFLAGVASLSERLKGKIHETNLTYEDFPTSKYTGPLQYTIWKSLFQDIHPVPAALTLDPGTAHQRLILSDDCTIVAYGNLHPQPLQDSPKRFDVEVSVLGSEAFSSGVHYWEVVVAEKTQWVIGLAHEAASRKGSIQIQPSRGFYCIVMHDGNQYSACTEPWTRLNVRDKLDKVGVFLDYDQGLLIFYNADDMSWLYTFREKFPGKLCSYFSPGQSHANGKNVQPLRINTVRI
# Chain of Caspase recruitment domain-containing protein 9 (Homo sapiens) + E3 ubiquitin-protein ligase TRIM62 (Homo sapiens) (Q9H257 whole entry, looked up, the tested form may be a part): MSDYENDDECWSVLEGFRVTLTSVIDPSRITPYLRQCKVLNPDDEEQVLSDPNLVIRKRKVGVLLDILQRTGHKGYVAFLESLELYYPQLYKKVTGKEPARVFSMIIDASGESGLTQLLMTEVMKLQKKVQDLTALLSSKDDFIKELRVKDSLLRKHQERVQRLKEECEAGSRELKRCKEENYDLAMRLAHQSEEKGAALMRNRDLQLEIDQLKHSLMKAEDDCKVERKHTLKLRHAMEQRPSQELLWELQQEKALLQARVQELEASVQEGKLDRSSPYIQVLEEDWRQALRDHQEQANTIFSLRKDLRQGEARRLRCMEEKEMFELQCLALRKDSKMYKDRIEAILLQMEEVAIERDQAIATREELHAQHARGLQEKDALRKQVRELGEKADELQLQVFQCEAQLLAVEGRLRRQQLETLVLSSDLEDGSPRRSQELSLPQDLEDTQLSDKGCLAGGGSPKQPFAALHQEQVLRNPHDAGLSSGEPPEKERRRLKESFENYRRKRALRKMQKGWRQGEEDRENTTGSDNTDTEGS
row,Structure (SMILES),"activity change, negative = inhibition"
1,CS(=O)(=O)N1CCN(c2ccc([N+](=O)[O-])c(SCc3ccco3)c2)CC1,-5.97% (inactive)
2,COc1cc(N)c(Cc2nccc3cc(OC)c(OC)cc23)cc1OC,1.93% (inactive)
3,Cc1ccc(C)n1Nc1nc(O)cs1,1.72% (inactive)
4,Cc1ccc(-c2cc(C(=O)NCc3ccco3)c3ccccc3n2)o1,-2.28% (inactive)
5,O=C1c2ccccc2S(=O)(=O)N1Cc1cccc(S(=O)(=O)N2CCOCC2)c1,5.11% (inactive)
6,O=C(COC(=O)c1ccc(F)cc1F)Nc1ncccn1,-18.2% (inactive)
7,O=C(O)C(c1ccccc1)C(c1ccccc1)c1ccccc1 (stereo unspecified),6.86% (inactive)
8,O=[N+]([O-])c1cccc(-c2nnc3ccc4ccccc4n23)c1,-7.69% (inactive)
9,O=C(COc1cccnc1[N+](=O)[O-])c1ccc(Cl)s1,-9.96% (inactive)
10,CCCN1CCCn2nc(CNC(=O)[C@@H](N)Cc3ccc(O)cc3)cc2C1,-26.6% (inactive)
11,N#Cc1sc2nc(-c3ccccc3)cc(-c3ccco3)c2c1N,2.21% (inactive)
12,Nc1cc2c(cc1O)CCCC2,-4.6% (inactive)
13,Cc1ccc2c(c1)C(N1CCCC1=O)CC(c1ccco1)N2 (stereo unspecified),5.12% (inactive)
14,N#Cc1c(N)oc(-c2ccco2)c1-c1ccco1,-6.71% (inactive)
15,C[C@H](CO)N1C[C@H](C)[C@H](CN(C)C(=O)C2CCCCC2)OCCCC[C@H](C)Oc2ccc(NS(=O)(=O)c3cccs3)cc2C1=O,6.16% (inactive)
16,Nc1ccc(-c2cccc(CN3CCCC3)c2)cc1,-3.56% (inactive)
17,NC(=O)C1(N2CCCCC2)CCN(c2ncc(NC(=O)c3ccc(F)cc3)cc2C(=O)O)CC1,-19.3% (inactive)
18,Cc1ccc(Nc2nc(C(=O)Nc3ccc(Cl)cc3)nc3ccccc23)cc1,-19.6% (inactive)
19,O=C(Nc1nc(-c2nc3ccccc3s2)cs1)c1ccco1,1.21% (inactive)
20,CC(=O)c1ccc(NC(=O)c2noc3c2CCC3)cc1,-2.31% (inactive)
21,CC(=O)Nc1ccc2nc3c(=O)n(C)c(=O)n(C)c3nc2c1,3.76% (inactive)
